Hits are enriched below; roughly 11% of the tested compounds scored in any of these assays.
VACV Venus inh: qHTS for Stage-Specific Inhibitors of Vaccinia Orthopoxvirus: Venus Reporter Primary qHTS. Vaccinia virus Venus reporter expression, fluorescence. Potency, µM (highest dose often 36.5 µM), for the others: top-dose activity change, negative = inhibition, actives largely listed as inhibitors. 330,000 tested, 0.46% active. AID 720580, 2013; calls by dose curve; tested in A549 cells; note: % is set by controls: 0 for no effect and ±100 for the full control effect; nearly all actives have a fitted effect of over 30% in size
VACV mCherry inh: qHTS for Stage-Specific Inhibitors of Vaccinia Orthopoxvirus: mCherry Reporter Primary qHTS | Vaccinia virus mCherry reporter infection, fluorescence | Potency, µM (top dose mostly 36.5 µM), inactives show at the highest dose activity change, negative = inhibition, hits mostly inhibitors | 310,000 tested, 0.63% active | AID 720579, 2013; calls by dose curve; tested in A549 cells; note: % is set by controls: 0 for no effect and ±100 for the full control effect; nearly all actives have a fitted effect of over 35% in size
NS1 inh: qHTS Assay for Inhibitors of Influenza NS1 Protein Function; 270,000 tested, 0.4% active; Potency, µM (highest dose often 46.1 µM), inactives show top-dose activity, positive = more growth; calls by dose curve; note: actives are rising curves; nearly all actives have a fitted effect of over 50% in size
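Growth recovery, yeast-based: influenza A NS1 expressed in S. cerevisiae causes slow growth, and suppressors are detected by OD600. The parent strain without NS1 is used as positive control.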
Pf growth 96h: Primary qHTS for delayed death inhibitors of the malarial parasite plastid, 96 hour incubation; P. falciparum luciferase reporter growth, 96 h; AID 504834, 2011; 320,000 tested, 6.9% active; Potency, µM (doses to about 28.7 µM), inactives show top-dose activity change, negative = inhibition, hits mostly inhibitors; note: % is set by controls: 0 for no effect and ±100 for the full control effect
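P. falciparum expressing integrated firefly luciferase grown in erythrocytes (2% hematocrit, 0.05% parasitemia final) with compounds for 96 hours at 37 C, 5% CO2. Growth inhibition read as loss of luminescence after adding luciferase detection reagent.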
HCV inh: qHTS Assay for Inhibitors of Hepatitis C Virus (HCV). Huh7.5.1 HCVcc-Cre infection, luciferase reporter, 44 h. Potency, µM (top dose mostly 41.8 µM), without a hit: top-dose activity change, negative = inhibition, most hits filed as inhibitors. 340,000 tested, 3.4% active. AID 651820, 2012; note: % is set by controls: 0 for no effect and ±100 for the full control effect
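Infectious HCVcc-Cre (~0.5 moi) was added to cells just after compound, with cells seeded 4 h earlier at 1,000 per well. Luciferase activity after 44 h culture reported infection; substrate was incubated 15 min at room temperature before reading.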
Pf growth 48h: Primary qHTS for delayed death inhibitors of the malarial parasite plastid, 48 hour incubation | P. falciparum luciferase growth in erythrocytes, 48 h | Potency, µM (titrated, usually from 28.7 µM), without a hit: at the highest dose activity change, negative = inhibition, actives largely listed as inhibitors | 310,000 tested, 5.9% active | AID 504832, 2011; note: % is set by controls: 0 for no effect and ±100 for the full control effect
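In quantitative HTS format, infected erythrocytes bearing luciferase-reporter parasites were treated for a single generation at 37 C. Luminescence after adding detection reagent served as the growth measure.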
Active calls of the source: *; i = inactive; ? = inconclusive; nt = no result shown; ! = not confirmed by another sample; [ ] = dose if it differs, or a comment. Unless noted, calls come from the whole dose curve; as a rule, active = well fitted inhibition curve with a large enough effect; inconclusive = small, poorly fitted or top-dose-only effect, or another doubt; inactive = no such curve, though single readings can be large or run the other way. Potency is the fitted concentration of half-maximal effect.

SMILES	VACV Venus inh	VACV mCherry inh	NS1 inh	Pf growth 96h	HCV inh	Pf growth 48h
Cc1nc(COc2ccc(C(=O)Nc3ccccc3N3CCOCC3)cc2)cs1	-13%	-9%	-22%	?	11µM*	-19%
COc1cc(/C=N/NC(=O)c2c(-c3c(Cl)cccc3Cl)noc2C)ccc1OCC(N)=O	-17%	?	-13%	6%	-6%	0%
COc1cc(C(=S)N2CCCC2)cc(Cl)c1O	nt	nt	1%	-8%	-17%	10%
Cc1ccc(-c2cc(C(F)F)nc(NCc3cccs3)n2)cc1	-13%	-11%	-8%	2.6µM*	?	11%
CCOC(=O)N1CCN(CCC(=O)Nc2ccccc2OC)CC1	-24%	?	5%	13µM*	29%	14%
COc1ccc(O)c(CN2CCC(n3nccc3NC(=O)CCOc3ccccc3)CC2)c1	nt	nt	2%	?	3%	13µM*
CSc1ccccc1C(=O)NCCc1ccc(S(=O)(=O)N2CCCCC2)cc1	nt	nt	-11%	nt	5%	5.2µM*
COc1ccc(N2CCN(C(=O)CCc3nnc4ccc(N5CCC(C)CC5)nn34)CC2)cc1	nt	nt	-41%	-2%	-2%	-20%
O=C1Nc2ccccc2S/C1=C/NCc1ccccc1Cl	nt	nt	nt	14%	-6%	9%
CCN1CCN(c2cc(SC(C)C)nc(-c3ccc(OC)cc3)n2)CC1	?	?	-9%	?	-14%	?
CCOC(=O)c1cnc(-n2nc(C)cc2C)nc1NC1CCCCC1	?	?	-252%	-1%	5.6µM*	1.7µM*
COC(=O)c1ccccc1NC(=O)c1ccc2c(c1)CC(C)O2 (configuration not stated)	-12%	i	-31%	?	-29%	19%
N#C/C(=C\c1cn[nH]c1-c1ccccc1)C(=O)NC1CCCCCC1	nt	nt	12%	?	25µM*	?
CCc1ccc2[nH]c3nc(N/N=C/c4ccc(O)cc4O)nnc3c2c1	-25%	1.8µM*	8%	10%	?	8.3µM*
CC(C)Oc1ccc(C(=O)Nc2ccc(N3CCN(C(=O)c4ccco4)CC3)cc2)cc1	6%	-12%	12%	?	-11%	?
COc1cc(C(=O)NC2CCCc3ccccc32)ccc1OCC(=O)Nc1ccc(F)cc1 (configuration not stated)	0%	i	-4%	13µM*	-13%	?
Cc1ccc(C)c(NC(=O)CSc2nc3ccc(N4C(=O)c5ccccc5C4=O)cc3s2)c1	-27%	-2%	7%	4.1µM*	10%	41%
CCCCN(CCCC)S(=O)(=O)c1ccc(NC(=O)c2cccs2)cc1	nt	nt	2%	0.41µM*	?	nt
C#CCSc1nc2ccccc2n1C(=O)c1ccc(S(=O)(=O)N2CCCCC2)cc1	-9%	-6%	-10%	?	9%	4%
CC(=O)Nc1cccc(NC(=O)c2cc(-c3cccnc3)nc3ccc(Br)cc23)c1	nt	nt	?	?	14µM*	5.2µM*
Cc1c(NC(=O)c2cccc(S(=O)(=O)N3CCOCC3)c2)c(=O)n(-c2ccccc2)n1C	-8%	i	0%	8.3µM*	15%	-3%
Cc1ccc(S(=O)(=O)N2CCCN(S(=O)(=O)c3ccc4c(c3)OCCO4)CC2)cc1	-9%	-9%	1%	46%	-28%	?
Cc1ccc(NC(=O)C(=O)NNC(=O)c2cccs2)cc1	-16%	-11%	nt	?	18%	19%
CCCc1nc2ccccc2c(=O)n1NC(=O)c1c(O)c2ccccc2n(C)c1=O	-13%	i	4%	8%	-25%	17%
O=C(NC(=S)NC1CCSC1=O)c1cccc([N+](=O)[O-])c1 (configuration not stated)	nt	nt	-4%	?	-3%	33%
SMILES	VACV Venus inh	VACV mCherry inh	NS1 inh	Pf growth 96h	HCV inh	Pf growth 48h
COc1ccc(N(C)S(=O)(=O)c2cccc(C(=O)NC3=NCCS3)c2)cc1	-2%	nt	-27%	-17%	8%	?
Cc1ccc(CNC(=O)C2CCCN(c3nc4c(C)cc(C)cc4s3)C2)cc1 (configuration not stated)	-10%	6%	nt	nt	nt	nt
CC(C)(C)c1ccc(OCCC(=O)Nc2ccc(N3CCOCC3)cc2N2CCOCC2)cc1	-26%	13µM*	nt	?	?	?
CC(=O)Nc1cccc(NC(=O)c2cc(-c3cccnc3)nc3ccc(Cl)cc23)c1	-6%	-10%	2%	15%	?	?
COc1ccc(N(C)S(=O)(=O)c2cccc(C(=O)NC3CCCC3)c2)cc1	-2%	-1%	nt	?	?	10µM*
COc1cc2c(cc1NC(=O)COc1ccccc1OC)oc1ccccc12	nt	nt	1%	0%	?	36%
CC(C)=CCCC1(C)C=Cc2c(c(C)cc3c2[nH]c2cc(O)ccc23)O1 (configuration not stated)	-14%	-12%	5%	-16%	-22%	10µM*
O=C(N/N=C/c1cn(-c2ccccc2)nc1-c1ccc(F)cc1)c1ccc(Br)o1	-20%	nt	-3%	?	?	8.3µM*
CCc1ccc(OCC(=O)N/N=C(\C)c2ccc(O)cc2O)cc1	-9%	?	-4%	0%	11µM*	0%
CCNc1nc(NCC)nc(N/N=C/c2ccc(O)c(O)c2)n1	nt	nt	-8%	?	-3%	-177%
Cc1c(NS(=O)(=O)c2ccc3c(c2)NC(=O)CC(=O)N3)cccc1[N+](=O)[O-]	nt	nt	-5%	15µM*	8%	12%
CC(NC(=O)C(Cc1ccccc1)N1C(=O)C2C3CCC(C3)C2C1=O)c1ccccc1 (configuration not stated)	nt	nt	-2%	28%	1%	?
O=S(=O)(NC1CCCCC1)c1ccc(Br)cc1	-11%	nt	-63%	36%	6%	11%
Cc1cccc(N2CCN(C(=O)CSc3nnnn3C3CC3)CC2)c1C	nt	nt	nt	?	13%	?
Cn1c2cc(Br)sc2c2cnn(Cc3c(F)cccc3Cl)c(=O)c21	nt	nt	nt	28%	nt	3%
CC(=O)Nc1cccc(-c2nc(-c3ccccc3)no2)c1	-5%	-6%	nt	nt	nt	nt
Cc1[nH]c2ccccc2c1C(=O)CN1C(=O)NC2(CC(C)CC(C)(C)C2)C1=O (configuration not stated)	nt	nt	0%	10µM*	2%	?

Screens: PubChem, National Center for Advancing Translational Sciences (NCATS)
